Here are results for 105 molecules from PubChem BioAssay AID488922 (Johns Hopkins Ion Channel Center, 2010).

SMILES strings stand for the structures. Out of some 310,000 compounds screened, about 3,800 (1.2%) were called active.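 How the source made its calls: active means ratio B-score over 3 SD below the library mean, with starting fluorescence within 5 SD of its mean; inactive means the rest, inconclusive results apart.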 For the sample, actives were picked, then their nearest neighbours and some compounds at random.

Chain of Potassium channel subfamily K member 9 (Homo sapiens) (Q9NPC2 whole entry, looked up): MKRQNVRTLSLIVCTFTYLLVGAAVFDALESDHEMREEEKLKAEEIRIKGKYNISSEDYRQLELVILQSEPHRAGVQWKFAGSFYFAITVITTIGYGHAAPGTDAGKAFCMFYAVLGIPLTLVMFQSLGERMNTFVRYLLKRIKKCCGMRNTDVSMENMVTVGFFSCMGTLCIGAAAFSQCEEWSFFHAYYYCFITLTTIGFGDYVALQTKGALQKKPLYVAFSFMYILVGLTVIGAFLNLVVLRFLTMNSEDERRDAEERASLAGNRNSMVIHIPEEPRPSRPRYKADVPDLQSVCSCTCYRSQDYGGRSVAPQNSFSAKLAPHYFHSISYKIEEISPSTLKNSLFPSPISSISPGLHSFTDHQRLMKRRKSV

This assay concerns the target Potassium channel subfamily K member 9 (Homo sapiens) (UniProt Q9NPC2). As to the kind of experiment: KCNK9 potassium channel inhibitors, primary screen, HEK293 cells, thallium flux (AID 488922).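 On B-score: negative B-score means less thallium flux so channel inhibition.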 Particulars: HEK293 KCNK9, FluxOR thallium flux fluorescence, at 10 µM; active compounds read low.
As for `CCc1ccccc1NC(=O)CCOc1ccccc1`, the B-score result is “inactive”. Consider `CN(C)c1ccc(NC(=O)c2ccncc2)c2ccccc12`, for which the B-score entry is “inactive”.

Regarding `O=C(COC(=O)c1ccc[nH]c1=O)Nc1ccc2c(c1)OC(F)(F)O2`, the B-score result was “inactive”. `CCNCCC(=O)N1c2ccccc2Sc2ccc(NC(=O)OCC)cc21`: the B-score entry was “inactive”. The value for `COc1ccc(NC(=O)C(CC(C)C)NS(=O)(=O)c2ccc3c(c2)CCN3C(C)=O)cc1OC` (stereo not given) was “inactive”; that for `COc1ccccc1C(=O)Nn1cnnc1` was “inactive”; that for `COc1ccc(C2Nc3ccccc3C(=O)N2c2ccc(Cl)cc2)cc1Cn1cc([N+](=O)[O-])cn1` (stereo not given) was -7.96 (active). For `CCn1c(COc2cccc(OC)c2)nnc1SCC(=O)N1CCOCC1`, the B-score entry was “inactive”. The value for `CCN(CC)C(=O)CC1(c2ccccc2OC)CCOC(C(C)C)C1` (stereo not given) was -8.7 (active). Consider `O=C(NN1C(=O)C2C3C=CC(O3)C2C1=O)c1ccccc1` (stereo not given), for which the B-score entry was “inactive”. The value for `CC(C)N(C(=O)CSc1nc(COc2ccccc2)nc2ccccc12)C(C)C` was -17.1 (active); that for `C=C(Br)CN1CCN(CC(=C)Br)CC1` was “inactive”. The value for `Cc1nc(-c2ccc(F)cc2)c(CC(=O)Nc2cc(S(=O)(=O)N3CCCCC3)ccc2C)s1` was “inactive”. Take `Oc1ccccc1N1CCN(c2ncnc3sc(-c4ccccc4)cc23)CC1`: the B-score entry is “inactive”. The value for `Cc1ccc(C)c(NC(=O)CSc2nc3c(oc4ccccc43)c(=O)n2-c2ccccc2)c1` was -7.91 (active); that for `Cc1cc(SCc2c(F)cccc2Cl)nc(=O)[nH]1` was “inactive”; that for `Cc1ccccc1NC(=O)CNc1ccccc1N1CCCCC1` was “inactive”. Regarding `COC(=O)c1cc2nc(-c3ccccc3)cc(C(F)(F)F)n2n1`, the B-score entry was “inactive”. The value for `CCC(C)(C)n1nnnc1C(c1cccs1)N1CCN(c2nc3ccccc3s2)CC1` (stereo not given) was -9.04 (active). In the case of `CCOC(=O)c1c(NC(=O)CNC2CCCc3ccccc32)sc(C(N)=O)c1C` (stereo not given), the B-score result is “inactive”. Turning to `CC1=NN(C(=O)Cc2ccc(C)cc2)C(O)(c2cccnc2)C1` (stereo not given), the B-score result was “inactive”. The value for `CN(C)C(=O)c1ccc2c(c1)C1C3CCC(C3)C1C(c1ccccc1)N2` (stereo not given) was “inactive”; that for `CCOC(=O)N/N=C/c1cn(Cc2ccccc2Cl)c2ccccc12` was -9.45 (active); that for `COc1ccc2cc(CCl)c(Cl)nc2c1` was “inactive”. With `Cn1nc(-c2ccccc2)c(-c2nc(-c3ccc(Cl)cc3)no2)c1Cl`, the B-score is -7.35 (active). In the case of `COc1ccccc1N1N=C(c2cccs2)CC1c1ccccc1` (stereo not given), the B-score entry was “inactive”. In the case of `O=C(CNC1CCCCC1)NCC1(c2ccccc2)CCCC1`, the B-score was -7.46 (active). For `COc1cc(CCC(=O)N2CCN(c3ccccc3Cl)CC2)cc(OC)c1OC`, the B-score entry is “inactive”. For the molecule `CCCCC(CC)CNC(=O)C(=O)C1C(=O)Nc2ccccc21` (stereo not given), the B-score entry is “inactive”. The value for `COc1ccccc1NC(=O)c1cc(Cl)nnc1Cl` was “inactive”; that for `COc1ccc(NC(=O)c2cc3nc(-c4ccccc4)cc(C)n3n2)cc1OC` was “inactive”.

As for `COc1ccccc1C(=O)NCCn1cc(SCC(=O)NCc2ccco2)c2ccccc21`, the B-score result was “inactive”. For `CCc1nc(SCC(=O)NNC(=O)c2ccc(C)cc2)c2ccccc2n1`, the B-score result was “inactive”. On to `O=C(Nc1ccc(Cl)c(Cl)c1)N1CC=C(c2ccccc2)CC1`, for which the B-score was -8.34 (active). For `CCn1c(=O)n(CC)c2cc(N3CCCC3)c(NC(=O)c3ccccc3Br)cc21`, the B-score entry is “inactive”. The value for `Cc1cc(C)c(C)c(S(=O)(=O)N2CCN(C(=O)c3ccc4c(=O)n5c(nc4c3)CCC5)CC2)c1C` was “inactive”; that for `Fc1ccc(Cn2nnnc2C(c2cccs2)N2CCCCCC2)cc1` (stereo not given) was -13.1 (active); that for `COc1cccc(CNC(=O)Cn2c(=O)oc3cc(S(=O)(=O)N4CCCCC4)ccc32)c1` was “inactive”. As for `Cc1ccc(C)c(Cn2cnc3c(oc4ccccc43)c2=O)c1`, the B-score entry is “inactive”. For the molecule `O=C(NCc1ccco1)c1nc(-c2ccccc2)n(-c2ccccc2)n1`, the B-score result was “inactive”. The value for `CCOc1ccc(/C=N/NC(=O)C(C)Sc2ccccn2)cc1OCC` (stereo not given) was “inactive”. For `COc1ccccc1/C=C/C(=O)NC1CC2CCC1C2` (stereo not given), the B-score result is “inactive”. Regarding `Cn1nc(C(F)(F)F)c(C(=O)Nc2cccc(C(F)(F)F)c2)c1SCc1ccc(Cl)cc1`, the B-score is -7.25 (active). The value for `CCc1ccc(-c2cc(C(=O)NN3CCN(C)CC3)c3ccccc3n2)cc1` was “inactive”; that for `CC(/C=N/NC(=O)c1ccncc1)=C\c1ccco1` was “inactive”. In the case of `Cc1ccc2c(c1)N(CC(=O)N1CCC(O)CC1)C(=O)CO2`, the B-score result was “inactive”. In the case of `Cc1c(C(C)(C)O)[nH]c2ccc(C#N)cc12`, the B-score entry was “inactive”.

Regarding `COc1ccc(-c2noc(COc3ccc(Cl)c(C)c3)n2)cc1`, the B-score entry is “inactive”. For the molecule `N#Cc1ccc(C(c2nnnn2CCc2ccccc2)N2CCCCCC2)cc1` (stereo not given), the B-score is -7.47 (active). For `Cc1cc(C)cc(NC(=O)C2CCCN(S(=O)(=O)c3ccc4[nH]c(=O)ccc4c3)C2)c1` (stereo not given), the B-score result was “inactive”.

On to `Cc1cc(=O)[nH]c(Nc2cccc(Br)c2)n1`, for which the B-score entry was “inactive”. The value for `COc1ccccc1N1CCN(c2ccc([N+](=O)[O-])nc2)CC1` was “inactive”; that for `CCOC(=O)c1[nH]c(C)c(C(=O)OCC(=O)N2c3ccccc3CC2C)c1C` (stereo not given) was “inactive”. For `O=C(c1cc2sccc2n1Cc1ccc(F)cc1)N1CCc2ccccc21`, the B-score entry is “inactive”. On to `CCCCn1c(=O)c(C(C)=O)c(O)c2ccccc21`, for which the B-score result is “inactive”. Turning to `Cc1ccc(OCc2nc3ccccc3n2C)cc1`, the B-score entry was “inactive”.

Turning to `CCCCN(CCCC)CC(O)Cn1c2ccccc2c(=O)c2ccccc21` (stereo not given), the B-score entry was “inactive”. The value for `COc1ccc(N2CCN(C3CCCCC3NS(=O)(=O)c3ccccc3)CC2)cc1` (stereo not given) was “inactive”; that for `COc1cccc(NC(=O)N2CCCC2C(=O)NC2CCCCC2)c1` (stereo not given) was “inactive”.

Take `CC(C)[C@@H](NC(=O)OC(C)(C)C)C(=O)NCC1CCC(C(=O)N[C@@H](Cc2ccccc2)C(=O)O)CC1` (stereo not given in full): the B-score entry is “inactive”. As to `S=c1nc2ccccc2c2nc(-c3cccnc3)[nH]n12`, the B-score entry is “inactive”. The value for `OCCCNC(c1ccccc1)c1ccc(O)cc1` (stereo not given) was “inactive”; that for `O=C(COc1ccc(Cl)cc1Cl)NCCCNC(=O)c1cnccn1` was “inactive”; that for `COc1cc2c(C(=O)N(C)c3cc(Cl)ccc3OC)cn(C)c(=O)c2cc1OC` was “inactive”.

In the case of `O=C(Oc1ccc(Br)cc1C(=S)N1CCOCC1)c1cccc([N+](=O)[O-])c1`, the B-score was -16.4 (active).

In the case of `CC(c1ccccc1)n1c(NCCCn2ccnc2)nc2c1c(=O)[nH]c(=O)n2C` (stereo not given), the B-score entry was “inactive”. The value for `CCOc1ccc(C(=O)CCN2CCOCC2)cc1` was “inactive”; that for `Cc1ccc(-c2csc(-c3c[nH]c4ccccc34)n2)cc1` was “inactive”. The value for `O=C(Nc1ccc(Oc2ccccc2)cc1)c1ccco1` was -10.1 (active); that for `CCCc1nc2ccccc2c(=O)n1/N=C/c1ccc(O)c(O)c1` was “inactive”; that for `O=C(Nc1ccccc1Cl)Nc1cccc2cccnc12` was “inactive”. With `Cc1nc2nc(SCC(=O)Nc3cccc(F)c3)[nH]c2cc1Br`, the B-score result was “inactive”. The value for `CCCNC(=O)CN(Cc1ccccc1F)S(=O)(=O)c1ccc(C)cc1` was “inactive”; that for `COc1ccc2c(CC(=O)N3CCc4cc(OC)c(OC)cc4C3)coc2c1` was “inactive”; that for `Cc1ccccc1-c1nc(CS(=O)(=O)CC(=O)NC(C)c2ccccc2)c(C)o1` (stereo not given) was “inactive”. The value for `CCN(C(=O)COc1ccc(C(=O)c2ccccc2)cc1)c1ccccc1` was -8.43 (active); that for `COc1ccccc1C(c1nnnn1CC1CCCO1)N1CCN(c2ccccc2)CC1` (stereo not given) was “inactive”; that for `Cc1cc(CNCc2c(C(=O)N(C)Cc3ccccc3)nc3ccccn23)nn1C` was “inactive”. The value for `Cc1nc(N2CCN(c3ccccn3)CC2)c2c(C)c(C(=O)Nc3ccc(F)c(Cl)c3)sc2n1` was -10.3 (active); that for `CCN(C(=O)c1ccc(Br)cc1)c1ccccc1` was “inactive”; that for `COc1ccc(Nc2ncnc3ccc(Br)cc23)c(OC)c1` was “inactive”. On to `CCOC(=O)Cc1cc(=O)[nH]c(=O)[nH]1`, for which the B-score was -8.45 (active). As for `CC1(C)C(C=C(Cl)Cl)C1C(=O)N(Cc1ccc(Cl)cc1)C1CCS(=O)(=O)C1` (stereo not given), the B-score result was “inactive”. As to `CCC(=O)N1CCN(c2ccccc2NC(=O)COc2cccc(C)c2C)CC1`, the B-score entry is “inactive”. Take `O=C(Cc1csc(Nc2nc(=S)[nH]c3ccccc23)n1)NCCCN1CCN(c2cccc(Cl)c2)CC1`: the B-score result was “inactive”. Regarding `COC(=O)c1noc(C)c1-c1ccnn1C(=O)c1ccc(Cl)cc1`, the B-score entry is “inactive”. In the case of `O=C(COc1ccc2c3c(c(=O)oc2c1)CCCC3)NCC(O)c1ccccc1` (stereo not given), the B-score entry is “inactive”. In the case of `COCCCn1c(SCC(=O)Nc2oc(C)c3c(C)n[nH]c(=O)c23)nc2sc3c(c2c1=O)CCC3`, the B-score result was “inactive”. The value for `Cc1cc(C)c2[nH]c(=O)c(C(c3nnnn3Cc3ccc4c(c3)OCO4)N3CCCC3)cc2c1` (stereo not given) was “inactive”. `Cc1ccc(CN(Cc2cccnc2)C(=S)Nc2cc(Cl)ccc2C)cc1`: the B-score was -7.5 (active). Turning to `CC(OC(=O)c1ccccc1OCc1ccc(Cl)cc1)C(N)=O` (stereo not given), the B-score result is “inactive”. As for `COc1ccc(C(=O)/C=C/c2cccnc2)c(OC)c1`, the B-score entry is “inactive”.

With `COc1ccc(C)cc1NC(=O)CNCc1cccs1`, the B-score entry is “inactive”. The value for `CCC1CCC/C1=N\NC(=O)c1ccc(Cl)cc1` (stereo not given) was “inactive”; that for `C[C@H](NC(=O)C1CC(=O)N(c2ccc3c(c2)OCO3)C1)C(=O)NCc1ccco1` (stereo not given in full) was “inactive”; that for `c1ccc(-c2nc(NCc3ccco3)c3ccccc3n2)cc1` was -6.58 (active). Turning to `c1coc(CNc2ncnc3ccccc23)c1`, the B-score result was “inactive”.

`COc1ccc(-c2nc(CCNC(=O)c3ccc(Br)o3)cs2)cc1`: the B-score was -10.5 (active). Turning to `COc1cnc(SCc2ccc(Cl)c(Cl)c2)nc1Cl`, the B-score result is “inactive”. Turning to `COc1ccccc1C1C(C#N)=C(N)Oc2c1c(-c1ccccc1)nn2-c1ccccc1` (stereo not given), the B-score result was “inactive”. Turning to `NC(=O)CC(NC(=O)Cc1ccc(Br)cc1)c1ccc(NC2CC3CCC2C3)c([N+](=O)[O-])c1` (stereo not given), the B-score entry is “inactive”. Regarding `C=CCOc1ccc(/C=N/NC(=O)C(C)Sc2ccccn2)cc1OCC` (stereo not given), the B-score was -8.3 (active). For `CS(=O)(=O)N(CC(=O)Nc1ccc(F)cc1)C1CCCCC1`, the B-score entry is “inactive”. As for `CCOC(=O)[C@@H]1[C@H]2COc3cc(OC)ccc3[C@H]2N2C(=O)N(c3ccc(F)cc3)C(=O)[C@]12C`, the B-score result is “inactive”. The value for `O=C(CSc1ccc(-c2ccco2)nn1)Nc1cccc(F)c1` was “inactive”.
